Where “and” joins values, the source holds several entries; their conditions need not be identical. Identical values can stand only once. Screen size: about 400,000 compounds; about 3,700 (0.93%) were called active. Another 3% or so got no clear call; they are omitted. Calls come from the whole dose curve; as a rule, active = well fitted inhibition curve with a large enough effect; inconclusive = small, poorly fitted or top-dose-only effect, or another doubt; inactive = no such curve, though single readings can be large or run the other way. This excerpt belongs to a sample that is enriched for actives.
target: Vitamin D3 receptor (Homo sapiens) (UniProt P11473); assay: Inhibitors of the vitamin D receptor (VDR): qHTS; settings: VDR-SRC2-3 peptide fluorescence polarization, 2 h; max response, negative = inhibition: hits give low values
Sequence (P11473 whole entry, looked up): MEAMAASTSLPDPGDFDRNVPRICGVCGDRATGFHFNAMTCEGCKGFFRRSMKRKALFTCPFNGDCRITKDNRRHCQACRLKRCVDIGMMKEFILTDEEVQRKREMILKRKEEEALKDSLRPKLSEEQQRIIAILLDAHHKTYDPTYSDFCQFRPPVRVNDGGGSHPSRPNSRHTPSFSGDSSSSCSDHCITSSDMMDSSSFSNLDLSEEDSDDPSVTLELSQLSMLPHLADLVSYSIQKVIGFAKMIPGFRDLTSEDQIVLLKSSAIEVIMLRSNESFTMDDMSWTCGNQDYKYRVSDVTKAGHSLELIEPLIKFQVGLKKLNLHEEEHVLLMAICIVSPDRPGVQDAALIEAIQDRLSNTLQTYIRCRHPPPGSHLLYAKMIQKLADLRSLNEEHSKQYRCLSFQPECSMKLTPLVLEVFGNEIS
Method in brief: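 Signal is fluorescence polarization, reporting how far test compounds block the interaction of VDR with the SRC2-3 coregulator peptide after a 2 h room-temperature incubation.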
% is set by controls: 0 for no effect and ±100 for the full control effect; potency is the fitted concentration of half-maximal effect.

Max response, negative = inhibition, inactive:
O=C(NCc1ccccc1)c1ccc2c(c1)nc1n2CCCCC1 12.2%
COc1ccc(NC(=O)c2ccco2)cc1NC(=O)COc1ccc(C)c(C)c1 5.81%
COc1ccc(CCN2C(=O)C(C)=C(C)C2=O)cc1OC -14.3%
COc1cc(/C=N/N2CCN(c3ccccc3)CC2)ccc1OC(C)=O -1.69%
CC1(C)OC2CC(=O)OC[C@@]23C1CC(=O)[C@]1(C)C3CC[C@@]2(C)C(c3ccoc3)OC(=O)C3O[C@@]321 (stereo partly drawn) 3.74%
CC(C)(C)OC(=O)C1=C(CO)CS[C@@H]2[C@H](NC(=O)Cc3ccccc3)C(=O)N12 -17.3%
CCCCOc1ccc(C(=O)N2CC(=O)Nc3ccc(Br)cc3C2c2ccc(F)cc2)cc1 (stereo not drawn) -9.94%
CCOc1ccc(N(CC)C(=O)c2cc3c(=O)oc4ccccc4c3s2)cc1 -18%
COc1ccc(NC(=O)C(=O)NCc2ccco2)cc1 -7.31%
CC(=O)N1CCN(C(=O)c2cc(-c3ccc(C)o3)nc3ccccc23)CC1 -3.82%
COCCn1c(=O)c(-c2ccccc2)nc2cnc(N3CCOCC3)nc21 8.94%
Cc1cccc(Nc2cc(C)nc(-n3nc(C)cc3C)n2)c1 8.15%
O=c1c(=O)n(Cc2c(F)cccc2Cl)ccn1Cc1ccccc1 -1.19%
O=C1c2ccccc2C(=O)N1c1ccc(S(=O)(=O)N2CCOCC2)c2ccccc12 -4.23%
COc1ccc(OC)c([C@H](O)CNC(=O)CN)c1 6.34%
CSc1ccccc1C(=O)NCc1ccccc1 10.4%
CC(C)c1ccc2oc(-c3cc(NC(=O)c4cccs4)ccc3Cl)nc2c1 15%
Cc1ccc2nc(/C(C#N)=C/c3ccc(-c4ccc(C(=O)OC(C)C)cc4)o3)[nH]c2c1 -0.457%
CNS(=O)(=O)c1cccc(C(=O)NCC2CCCCC2)c1 12.7%
NS(=O)(=O)c1ccc(NC2=CC(c3ccc(F)cc3)N(c3ccc(S(N)(=O)=O)cc3)C2=O)cc1 (stereo not drawn) 21.6%
CCOc1ccc(N(CC)C(=O)c2noc3c2COc2ccc(C)cc2-3)cc1 8.55%
COc1ccccc1CNC(=O)Cn1nc(C)c2nn(-c3ccc(Cl)cc3)c(C)c2c1=O 3.2%
CCc1ccccc1OCCSc1nc(-c2cccs2)nc2cc(=O)[nH]n12 -2.15%
CCOc1ccc2nc(N3CCC(C(=O)Nc4cc(C)ccc4C)CC3)sc2c1 -0.819%
CCCCC/C=C\C[C@H](O)/C=C/C=C/C=C/[C@@H](O)CCCC(=O)O 7.71%
CC(C)c1ccc(S(=O)(=O)Nc2ccc(O)c(Sc3nc4ccccc4s3)c2)cc1 -4.7%
C#CCOc1ccc(C2CC(=O)Nc3c2c(C)nn3-c2nc(C)cc(C)n2)cc1 (stereo not drawn) 10.7%
Nc1ccc2c(c1)C(O)c1ccc(Cl)cc1-2 (stereo not drawn) 1.49%
Cc1ccccc1NC(=O)CCOc1ccccc1 -6.86% and -22.6%
CCOCCn1ccc2c(OCC(=O)NCc3ccc(C)cc3)cccc2c1=O 10.6%
CC(C)(C)c1ccc(C(=O)NNC(=O)Cc2ccccc2)cc1 3.53%
Cc1ccc(NC(=O)Cc2ccc(NC(=O)N3CCCCc4ccccc43)cc2)cc1 6.32%
O=C(Cn1c(=O)n(-c2ccc(F)cc2)c(=O)c2sc3ccccc3c21)NC1CCCC1 8.11%
O=C(C1CC(=O)N(C2CCCCC2)C1)N1CCN(c2ccccc2)CC1 (stereo not drawn) -11.8%
COc1ccc(CCNC(=O)CCCCn2c(=O)c3ccccc3n(Cc3ccccc3C)c2=O)cc1OC 7.91%
COc1cccc(-c2cc(C(=O)Nc3ccc(C)cc3)[nH]n2)c1 -3.16%
Cc1ccc(-c2cc(C(=O)NC3CCN(Cc4ccccc4)CC3)c3ccccc3n2)cc1 -7.79%
O=C(Nc1ccccc1Cl)N1CCC(CN2CCCCC2)CC1 4.52%
CCN(CC)CCNc1ncnc2c1cnn2-c1cc(Cl)ccc1C 11.7%
N#CC1=C(N)Oc2n[nH]c(CSc3ccccc3)c2C12C(=O)Nc1ccccc12 (stereo not drawn) 12%
O=C(Nc1cccc(Cl)c1)c1csnn1 -5.14%
O=C(Nc1cccc(-c2nc3ccccc3o2)c1)c1cccc(Br)c1 4.46%
Cc1cccc(C(CC(=O)NCC2(c3ccccc3)CCCC2)c2ccccc2)c1O (stereo not drawn) -3.18%
Cc1ccc(C(=O)NC(=S)NCc2cccnc2)cc1 -6.42%
Cc1cc(NC(=O)C2CCC(CNS(=O)(=O)c3ccc(Br)s3)CC2)ccc1Br (stereo not drawn) -18%
O=C(CN1CCOCC1)N/N=C/c1ccc(-c2ccc(Br)cc2)o1 13.8%
CCOC(=O)C1CCCN(C(=O)CN(c2ccc(OC)cc2)S(=O)(=O)c2c(C)noc2C)C1 (stereo not drawn) -22.5%
O=C(c1cccnc1)N(Cc1ccccc1)C(=O)c1cccnc1 -6.19%

Potency, active:
COc1cc(C(=S)NCc2ccccc2)cc(Br)c1O 50.1 µM
CCCCc1nn(-c2ccccc2C(F)(F)F)c(=O)n1Cc1ccc(-c2ccccc2S(=O)(=O)NC(=O)c2sccc2C)cc1 44.7 µM
COC(=O)/C=C\C(=O)Nc1cccc([N+](=O)[O-])c1 22.4 µM
O=C(O)CCn1cc(/C=C/C(=O)c2ccc(Cl)cc2)c(-c2cccc(Br)c2)n1 15.8 µM
CCc1nnc(NC(=O)C2CC(=O)N(c3ccc4c(c3)OCCO4)C2)s1 (stereo not drawn) 56.2 µM
Cc1[nH][nH]c(=O)c1C(c1ccc(-c2ccc(Cl)cc2)o1)c1c(C)[nH][nH]c1=O 79.4 µM
Cc1ccc(SC(CC(=O)c2ccc(C(C)(C)C)cc2)C(=O)O)cc1 (stereo not drawn) 20 µM
CN(C)C(=O)N=NC(=O)N(C)C 20 µM
Cc1cccc(Oc2c([N+](=O)[O-])c(=O)n(C)c3ccccc23)c1 39.8 µM
CC(=O)N(c1ccc2oc(=O)sc2c1)S(=O)(=O)c1ccc(C)cc1 70.8 µM

— PubChem BioAssay AID504847 (National Center for Advancing Translational Sciences (NCATS), 2011)
